{"source": "PubChem BioAssay AID743498", "about": "(The Scripps Research Institute Molecular Screening Center, 2014)", "note": "Values without a mark were called inactive. Active and inactive are the calls of the source.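 The calls were made as follows: active = IC50, the dose giving half inhibition, at or below 10 µM; inactive = IC50 above 10 µM.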", "data": [{"assay": "DNA CAG repeat dye-complex inhibitors – biochemical, fluorescence, 5'CAG/3'GTC DNA, powders, MedChem round 1, counter-screen for r(CAG) RNA repeat binder project, late-stage follow-up (AID 743498)", "conditions": "DNA d(CAG) repeat TO-PRO-1 dye displacement", "values": [{"smiles": "CC(=O)NS(=O)(=O)c1ccc(NC(=O)/C=C/c2cn(-c3ccccc3)nc2-c2ccccc2)cc1", "IC50": "3.6 µM (active)"}, {"smiles": "CN(C)CCCNC(=O)/C=C/c1cn(-c2ccccc2)nc1-c1ccccc1", "IC50": "> 29.9 µM"}, {"smiles": "CS(=O)(=O)Nc1cc(NC(=O)/C=C/c2cn(-c3ccccc3)nc2-c2ccccc2)ccc1F", "IC50": "12.2 µM"}, {"smiles": "CN(C)C(=O)C1CCN(C(=O)/C=C/c2cn(-c3ccccc3)nc2-c2ccccc2)CC1", "IC50": "> 29.9 µM"}, {"smiles": "Cc1c(C(=O)Nc2ccc(S(=O)(=O)N(C)Cc3ccccc3)cc2)oc2ccc(F)cc12", "IC50": "> 29.9 µM"}, {"smiles": "O=C(/C=C/c1cn(-c2ccccc2)nc1-c1ccccc1)NCc1ccccc1", "IC50": "> 29.9 µM"}, {"smiles": "COC(=O)c1ccc(NC(=O)/C=C/c2cn(CCC#N)nc2-c2ccc(F)cc2)cc1", "IC50": "> 29.9 µM"}, {"smiles": "N#C/C(=C/c1cn(Cc2ccccc2)nc1-c1cccnc1)C(=O)Nc1ccc(C(=O)O)cc1", "IC50": "> 29.9 µM"}, {"smiles": "CCN(c1ccccc1)S(=O)(=O)c1ccc(NC(=O)c2oc3ccc(F)cc3c2C)cc1", "IC50": "> 29.9 µM"}, {"smiles": "CCN1CCN(C(=O)/C=C/c2cn(-c3ccccc3)nc2-c2ccccc2)CC1", "IC50": "> 29.9 µM"}, {"smiles": "Cc1ccc(-c2nn(-c3ccccc3)cc2/C=C/C(=O)Nc2ccc(S(N)(=O)=O)cc2)cc1", "IC50": "> 29.9 µM"}, {"smiles": "Cc1c(C(=O)Nc2ccc(S(=O)(=O)Nc3ncccn3)cc2)oc2ccc(F)cc12", "IC50": "> 29.9 µM"}, {"smiles": "O=C(/C=C\\c1cn(-c2ccccc2)nc1-c1ccc(F)cc1)Nc1ccc(C(=O)O)cc1", "IC50": "4.76 µM (active)"}]}]}
